Pf Dd2 growth: qHTS Primary assay for Inhibitors of Plasmodium falciparum Dd2 growth in vitro; P. falciparum Dd2 growth, SYBR Green, 72 h; Potency, µM (highest dose often 28.9 µM), inactives show at the highest dose activity, negative = inhibition, actives largely listed as inhibitors; 120,000 compounds, 4.3% hits; active = well fitted inhibition curve with a large enough effect;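 also: plate controls were DMSO vehicle for no effect and reference drug for full effect; nearly all actives have a fitted effect of over 65% in size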
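Infected erythrocytes (Dd2, 0.3% parasitemia, 2.5% hematocrit final) are added to compound in RPMI-1640/Albumax II medium, grown 72 h at 37C in low oxygen, then lysed with saponin/Triton-X containing SYBR Green and read by fluorescence.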
Numbers without * were called inactive; i = inactive; [ ] = another dose, or the depositor's remark. This is one part of a sample in which hits are shown more often than they occur. Potency is read from the fitted curve at half-maximal effect.

SMILES	Pf Dd2 growth
CCOc1ccc(CNC(=O)C2CCN(Cc3cc4ccccc4n3Cc3ccccc3C)CC2)cc1	i
Cc1c(-c2ccccc2F)[nH]c2ccc(CNC(=O)CCN3CCCO3)cc12	i
CC(C)c1ccc(N2C(=S)N[C@H]3[C@@H](O)[C@H](O)C[C@@H](C(=O)N(C)Cc4ccccc4)[C@H]32)cc1	13µM*
CC(C)Cc1nn2c(=O)cc(COC(=O)c3ccc(NC(=O)c4cccs4)cc3)nc2s1	50%
O=C(NCc1ccccc1)[C@@H]1COCC(=O)N1Cc1ccc(F)cc1	-8%
COc1ccccc1-c1cc([C@H]2CN3CC[C@H]2C[C@@H]3CNC(=O)c2ccc(C)cc2)n(C)n1	i
CCc1ccccc1NC(=O)Cn1c(-c2ccccc2)nc(C)cc1=O	-4%
CCN1c2cc(C(=O)NCc3ccccc3)ccc2C(=O)N2CCCCC21 (configuration not stated)	-4%
O=C1CCCN1C1CCN(Cc2cccnc2)CC1	12%[44.1 µM]
COc1ccc(-c2noc([C@@H](C)NCc3ccccc3)c2C(=O)O)cc1	i
Cc1nn(C)c(C)c1S(=O)(=O)N1CCCC1c1noc(COc2ccc(F)cc2)n1 (configuration not stated)	-13%
CCOc1ccc(NC(=O)Cn2cc(C(=O)c3ccc(CC)cc3)c(=O)c3cc(OC)c(OC)cc32)cc1	-7%
COc1cc2c(cc1OC1CCCC1)NC(=O)C21CCN(Cc2ccncc2)CC1	-4%[44.1 µM]
CCn1cc(CN2CCCCCCNC(=O)[C@@H]3CCC[C@@H]32)cn1	i
COc1cc(C2CC(=O)Nc3cc4c(cc32)OCCO4)cc(Br)c1OC (configuration not stated)	1µM*
c1cc(-c2nc(C3CCOCC3)nn2CC2COCCO2)[nH]n1 (configuration not stated)	4%
Cc1nc(-c2cccs2)cc([C@H]2CN3CC[C@H]2C[C@@H]3CNC(=O)Nc2cccc(C(F)(F)F)c2)n1	8.9µM*
CC(C)CN1CCN(C(=O)c2ccc3c(c2)C(O)CCCCCN3C)CC1 (configuration not stated)	i
Cc1cccc(NC(=O)CSc2nc3ccc(NC(=O)CCc4ccccc4)cc3s2)c1	11%
CN1Cc2nc(Nc3ccc(C(F)(F)F)cc3)ccc2OCC1=O	i
Cc1ccc(Cn2c(CN3CCC(C(=O)NCC(C)c4ccccc4)CC3)cc3ccccc32)cc1 (configuration not stated)	i
COc1ccc(O)c(CN2CCC(CO)(Cc3ccccc3Cl)CC2)c1	8.9µM*
CC(=O)Nc1ccccc1-c1nc2ccccc2n(C(C)C(=O)c2ccc(C)c(C)c2)c1=O (configuration not stated)	-11%
Cc1nc(-c2ccccc2)cc([C@H]2CN3CC[C@H]2C[C@@H]3CNC(=O)CCCC(=O)O)n1	20%[44.1 µM]
CC(=O)N1CCC(Oc2ccccc2-c2nc(-c3ccccc3)no2)C1 (configuration not stated)	i
SMILES	Pf Dd2 growth
CNC(=O)[C@@H](C1CCCCC1)N1CCC[C@H]1C(=O)N1CCC1	28%[44.1 µM]
O=C(CCS(=O)(=O)c1cc(Br)cc2c1N(C(=O)C1CC1)CC2)N1CCN(c2cccc(C(F)(F)F)c2)CC1	10µM*
COCC1CN(S(=O)(=O)c2cccnc2)CC12CCNCC2 (configuration not stated)	21%
COCC1CN(C(C)=O)CC12CCN(S(=O)(=O)c1cc(C)ccc1C)CC2 (configuration not stated)	-21%
O=C(Nc1cccc(C(F)(F)F)c1)c1ccc2snnc2c1	51%
COc1cc(C(=O)Nc2nonc2-c2ccc(C)c(C)c2)cc(OC)c1OC	8%
COc1cccc(C(=O)N2CCC3(CC2)N=C(c2cccc(Br)c2)NO3)c1	-23%
O=C1CC2(CCN([S+](=O)([O-])c3cccc(C(F)(F)F)c3)CC2)Oc2ccccc21	i
O=C(c1ccc2c(c1)N(Cc1ccc(F)cc1)C(=O)c1ccccc1S2(=O)=O)N1CCCC1	-10%
CN1C(=O)C2(CCN(Cc3ccsc3)C2)c2ccccc21 (configuration not stated)	5.6µM*
Cn1c(C(=O)NCCN2CCOCC2)nc2nc(-c3ccccc3)c(Cl)cc21	i
CN1C(=O)C2(CCN(Cc3ccnn3C)C2)c2ccccc21 (configuration not stated)	-22%[44.1 µM]
O=C(Nc1cccc(Cl)c1F)N1CCC(OC2CCN(Cc3ccccc3)CC2)CC1	6.3µM*
CC1CCN(C(=O)c2cc3n(n2)CC(c2ccc(Cl)cc2)OC3)CC1 (configuration not stated)	i
COc1ccc(-c2nc(C)nc3c2CCN(CCC(C)C)CC3)cc1	-15%
Cc1nc(-c2cccs2)cc([C@H]2CN3CC[C@H]2C[C@@H]3CNC(=O)c2ccccc2)n1	7.9µM*
O=C(c1ccncc1)N1CCCC(CCc2ccc(F)cc2)C1 (configuration not stated)	-9%
O=C(Cc1cccc(Cl)c1)NCc1c[nH]c2ncccc12	-19%[44.1 µM]
